Compounds without any hit were thinned out: in the full panel of roughly 83,000, 20% have a hit.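 Note: values are percent growth. 100 is the growth of untreated cells, values between 100 and 0 indicate rising inhibition; between -100 and 0 indicates cell death.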 Values without a mark were called inactive. Activity calls are given as the source filed them. Rule for the calls: active = growth percent below 10; inactive = the rest.

Test systems include T-47D breast; BT-549 breast; MDA-MB-435 melanoma; SW-620 colon; MCF7 breast; HCT-116 colon; HCC-2998 colon; KM12 colon.
What all share (assay): NCI-60 one-dose screen, 48 h (100 = growth as untreated, 0 = no growth, -100 = all killed)
What all share (settings): 10 µM unless noted

Turning to `O=S(=O)(NCCCNc1nccc(-c2[nH]c(-c3ccccc3)nc2-c2ccc(F)c(O)c2)n1)c1ccc(C(F)(F)F)cc1`, the growth in the assay with T-47D breast is 50.7%; in the assay on BT-549 breast, 55.9%; in the assay with MDA-MB-435 melanoma, -40.6% (active); in the assay with SW-620 colon, 59.8%; in the assay with MCF7 breast, 7.95% (active); with HCT-116 colon, 19.1%. Further, the growth in the assay on HCC-2998 colon is 97.8%; in the assay on KM12 colon it was 36.6%.

Regarding `Cc1ccc(NC2=C(Cl)C(=O)c3nc(C)ccc3C2=O)c(C)c1`, the growth in the assay with T-47D breast was -46.1% (active); in the assay with BT-549 breast, 62.9%; in the assay on MDA-MB-435 melanoma, -90% (active); in the assay with SW-620 colon, -29.4% (active); with MCF7 breast, -64.4% (active); in the assay with HCT-116 colon, -67.7% (active). The values for the growth in the assay on HCC-2998 colon and in the assay with KM12 colon were 64.6% and 44.9%, respectively.

Regarding `Cc1ccc(N2CCN(C3=C(Cl)C(=O)c4ncccc4C3=O)CC2)cc1`, the growth is -56.1% (active) with T-47D breast; 103% in the assay with BT-549 breast; -81.2% (active) with MDA-MB-435 melanoma; -79.7% (active) in the assay on SW-620 colon; -62% (active) in the assay with MCF7 breast; -78.1% (active) with HCT-116 colon. The figures for the growth in the assay with HCC-2998 colon and in the assay with KM12 colon were 104% and 80%, respectively.

Regarding `Cc1c(C(=O)/C=C/c2ccc(Cl)cc2)nnn1-c1ccc2oc(=O)ccc2c1`, the growth with T-47D breast was 85.5%; in the assay on BT-549 breast, 109%; in the assay on MDA-MB-435 melanoma, 99.7%; with SW-620 colon, 97.7%; with MCF7 breast, 42.2%; with HCT-116 colon, 88.5%. Moreover, the results for the growth with HCC-2998 colon and in the assay on KM12 colon were 104% and 99.8%, respectively.

Consider `O=C(CSc1nnc(-c2cccs2)n1-c1ccccc1)Nc1ccccc1`, for which the growth was 78.4% in the assay with T-47D breast; 85.5% in the assay on BT-549 breast; 57.9% in the assay with MDA-MB-435 melanoma; 87.2% with SW-620 colon; 80.3% in the assay on MCF7 breast; 75.4% with HCT-116 colon. In addition, the growth with HCC-2998 colon was 111%; in the assay with KM12 colon, 84.8%.

In the case of `Cc1ccc([C@H]2c3[nH]c4ccccc4c3C[C@H]3C(=O)N(CCCCCCC(=O)NO)CC(=O)N23)s1`, the growth with T-47D breast is 37.3%; with BT-549 breast, 90.9%; in the assay with MDA-MB-435 melanoma, 45.2%; in the assay on SW-620 colon, 51.9%; in the assay with MCF7 breast it was 32.8%; in the assay on HCT-116 colon, 23.7%. Moreover, the growth in the assay on HCC-2998 colon is 82.4%; in the assay on KM12 colon, 74.3%.

In the case of `O=C(/C=C/Nc1ccc(S(=O)(=O)Nc2ncccn2)cc1)c1ccc(N=Cc2c(O)[nH]c3ccccc23)cc1`, the growth in the assay on T-47D breast was 93.1%; with BT-549 breast, 101%; in the assay on MDA-MB-435 melanoma, 100%; with SW-620 colon, 112%; in the assay on MCF7 breast, 87.4%; in the assay with HCT-116 colon it was 111%. The values for the growth with HCC-2998 colon and in the assay with KM12 colon were 109% and 37.3%, respectively.

For `O=C(CSc1nnc(-c2ccc(Cl)cc2)n1-c1ccccc1)Nc1ccccc1Cl`, the growth in the assay with T-47D breast is 45.7%; in the assay with BT-549 breast, 53.8%; in the assay with MDA-MB-435 melanoma, 80.9%; with SW-620 colon, 51.6%; with MCF7 breast, 66.4%; in the assay on HCT-116 colon, 12.1%. In addition, the growth was 88.3% in the assay with HCC-2998 colon and 80% with KM12 colon.

Turning to `CC1CCN(CC(=O)Nn2c(COc3ccccc3)nc3ccccc3c2=O)CC1`, the growth with T-47D breast is 67.8%; in the assay on BT-549 breast it was 97.9%; with MDA-MB-435 melanoma, 5.85% (active); in the assay on SW-620 colon, 57.2%; in the assay with MCF7 breast, 42.4%; in the assay with HCT-116 colon, 81.9%. Further, the values for the growth in the assay with HCC-2998 colon and in the assay with KM12 colon were 89.9% and 45%, respectively.

With `C#C[C@]1(O)CC[C@H]2[C@@H]3CC=C4c5sc(N6CCN(C)CC6)nc5CC[C@]4(C)[C@H]3CC[C@@]21C`, the growth was 85.7% in the assay with T-47D breast; 16.9% with BT-549 breast; 1.24% (active) in the assay with MDA-MB-435 melanoma; 19.6% in the assay on SW-620 colon; 24.2% in the assay with MCF7 breast; -41% (active) in the assay with HCT-116 colon. Moreover, the growth in the assay with HCC-2998 colon is 81.2%; in the assay with KM12 colon, 21.1%.

For the compound `COC(=O)CCSC1=C(C)C(=O)c2ccccc2C1=O`, the growth with T-47D breast was 43.5%; in the assay on BT-549 breast it was 88.8%; with MDA-MB-435 melanoma, 106%; in the assay with SW-620 colon, 96.3%; with MCF7 breast, 73.3%; with HCT-116 colon it was 91.5%. Also, the figures for the growth in the assay on HCC-2998 colon and with KM12 colon were 111% and 82.7%, respectively.

For `Cc1ccc(CSC2=C(Cl)CN(c3ccc(Cl)cc3)C2=O)cc1`, the growth with T-47D breast was 96.5%; in the assay on BT-549 breast, 110%; in the assay with MDA-MB-435 melanoma it was 103%; in the assay with SW-620 colon, 108%; in the assay with MCF7 breast it was 79.1%; in the assay on HCT-116 colon, 98.5%. For the same compound, the growth in the assay with HCC-2998 colon is 105%; in the assay on KM12 colon, 106%.

For `O=c1oc2ccc(-c3ccc(F)cc3F)cc2c(=O)n1-c1ccc(Br)cc1F`, the growth in the assay with T-47D breast is 5.88% (active); in the assay on BT-549 breast it was 30.9%; in the assay on MDA-MB-435 melanoma it was 66.9%; with SW-620 colon, 79.3%; with MCF7 breast it was 58.5%; in the assay with HCT-116 colon it was 57.3%. For the same compound, the growth in the assay with HCC-2998 colon was 81.5%; in the assay with KM12 colon, 61.4%.

Consider `O=C(CCCCCCN1CC(=O)N2[C@@H](C3CC3)c3[nH]c4ccccc4c3C[C@H]2C1=O)NO`, for which the growth with T-47D breast was 66.1%; in the assay with BT-549 breast it was 104%; in the assay with MDA-MB-435 melanoma it was 40.3%; in the assay on SW-620 colon, 61.2%; in the assay on MCF7 breast, 39.9%; with HCT-116 colon, 33.4%. The growth was 108% in the assay with HCC-2998 colon and 84.2% in the assay on KM12 colon.
